NPR2 activator: human GC-B receptor activators, primary screen, HEK293 GC-B cells, cGMP TR-FRET, EC30 CNP; Atrial natriuretic peptide receptor 2 (Homo sapiens), P20594; 0% at EC30 CNP, 100% saturating CNP; activation, % at 10 µM; actives 0.11% (n = 370,000);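 active = activation at 10 µM reaching about 35% in either raw or pattern-adjusted values, limit read from the data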
MsrA act: bovine MsrA enzyme activators, primary screen, biochemical, absorbance, HTS; Methionine sulfoxide reductase A (Bos taurus); purified bovine MsrA, absorbance read-out; activation, % at 10.6 µM; actives 0.3% (n = 360,000); AID 602163, 2012; in the data active = activation above about 7.5%;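 note: 0% = vehicle and 100% = reference activator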
m5-HT2A agonist: mouse Htr2a agonists via beta-arrestin recruitment, primary screen, cell-based, luminescence | CHO-K1 mHTR2A beta-arrestin complementation; percent of 30 µM serotonin response | actives 0.66% (n = 360,000) | AID 624169, 2012 | activation, % at 7.6 µM;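 active = activation above a run cutoff, the mean activation of all tested compounds plus 3 SD, cut at about 14% in these data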;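 note: 0% = plate median of compound wells and 100% = 30 µM serotonin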
NPR1 activator: GC-A stimulated cGMP production enhancers – HEK293 GC-A cells, cGMP TR-FRET, EC30 ANP, primary screen; Atrial natriuretic peptide receptor 1 (Homo sapiens), P16066; 0% at EC30 ANP, 100% saturating ANP; activation, % at 10 µM; actives 0.14% (n = 370,000); in the data active = activation above about 40%
Target sequence (P16066 whole entry, looked up): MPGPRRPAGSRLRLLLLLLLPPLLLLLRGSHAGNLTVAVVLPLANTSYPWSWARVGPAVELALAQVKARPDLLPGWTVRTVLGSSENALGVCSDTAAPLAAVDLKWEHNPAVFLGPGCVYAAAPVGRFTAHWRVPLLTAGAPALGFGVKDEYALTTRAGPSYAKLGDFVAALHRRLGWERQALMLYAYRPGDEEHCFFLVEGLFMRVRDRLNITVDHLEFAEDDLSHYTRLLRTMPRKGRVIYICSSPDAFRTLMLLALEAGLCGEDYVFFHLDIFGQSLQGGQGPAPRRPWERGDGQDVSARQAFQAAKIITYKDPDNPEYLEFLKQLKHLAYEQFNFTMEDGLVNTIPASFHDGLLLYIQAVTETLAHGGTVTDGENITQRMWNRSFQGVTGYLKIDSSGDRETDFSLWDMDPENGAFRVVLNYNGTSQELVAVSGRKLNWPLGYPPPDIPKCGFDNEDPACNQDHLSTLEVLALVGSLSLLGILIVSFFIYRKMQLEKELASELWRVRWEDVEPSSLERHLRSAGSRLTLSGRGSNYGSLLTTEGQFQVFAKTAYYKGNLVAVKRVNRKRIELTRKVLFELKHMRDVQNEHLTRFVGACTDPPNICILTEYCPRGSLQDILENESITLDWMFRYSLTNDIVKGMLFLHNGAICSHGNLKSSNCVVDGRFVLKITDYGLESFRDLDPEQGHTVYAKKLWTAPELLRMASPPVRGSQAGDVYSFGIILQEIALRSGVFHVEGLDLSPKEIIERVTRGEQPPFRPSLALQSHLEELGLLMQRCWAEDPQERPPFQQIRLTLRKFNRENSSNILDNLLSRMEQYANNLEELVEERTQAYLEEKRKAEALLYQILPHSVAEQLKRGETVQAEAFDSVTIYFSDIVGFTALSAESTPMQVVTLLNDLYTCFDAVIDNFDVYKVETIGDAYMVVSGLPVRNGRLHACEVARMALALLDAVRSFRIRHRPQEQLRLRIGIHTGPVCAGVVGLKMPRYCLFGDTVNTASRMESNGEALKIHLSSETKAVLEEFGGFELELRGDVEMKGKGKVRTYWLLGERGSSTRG
MsrA inhibitor: bovine MsrA enzyme inhibitors, primary screen, biochemical, absorbance, HTS | inhibition, % at 15.5 µM | actives 0.75% (n = 360,000) | Methionine sulfoxide reductase A (Bos taurus) | purified bovine MsrA, absorbance read-out;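 note: 0% = vehicle wells with enzyme and 100% = reference inhibitor wells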
MsrA inh confirm: bovine MsrA inhibitors, retest, confirmation, biochemical, absorbance, HTS | shares compounds with MsrA inhibitor | purified bovine MsrA, absorbance read-out | inhibition, % at 15.5 µM | actives 41% (n = 2,300);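 note: coupled to thioredoxin reductase with NADPH and selenocystamine and DMSO as substrate; 0% = vehicle only and 100% = full effect of reference inhibitor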
An asterisk follows results filed as active; x = not tested or not shown. The list is not random: actives were taken first. Their share in the collection is about 1.8%. Cut-off read from the data, not from the text of the source, unless noted: active = inhibition above about 4.5%; inactive = the rest.

SMILES | NPR2 activator | MsrA act | m5-HT2A agonist | NPR1 activator | MsrA inhibitor | MsrA inh confirm
COc1ccc(OC)c(/C(C)=N/Nc2ccc(C(=O)O)cc2)c1 | -4 | -6 | 4 | 2 | 3 | x
Cc1cccc(N=c2c([N+](=O)[O-])nn(-c3ccc(Cl)cc3)n2O)c1 | -2 | -1 | 4 | -2 | 0 | x
Cc1cc(C)n2nc(N)c(N=Nc3ccccc3)c2n1 | -15 | -2 | 1 | 5 | 5.2* | 4
CCOC(=O)c1cc(C(=O)OCC)c(=O)[nH]c1N1CCCC1 | -1 | -11 | 1 | -4 | 6.8* | 4
Cc1ccc(-c2cc(C(=O)NN=Cc3ccc(-c4ccccc4)cc3)[nH]n2)cc1C | 2 | x | x | -6 | x | x
COc1cccc(-c2ccc(CC[C@H]3O[C@H]4CC[C@@H](CO)O[C@H]4C[C@H]3NC(=O)c3cnccn3)cc2)c1 | -4 | x | x | 3 | x | x
CC(=O)c1ccc(N2CCN(C(=O)C(=O)c3cn(CC(=O)N4CCOCC4)c4ccccc34)CC2)cc1 | -1 | -5 | 1 | 4 | 6.8* | 5.6*
Cc1c(C(=O)N(C)C)sc2nc(-c3ccccn3)[nH]c(=O)c12 | -3 | -6 | -2 | -9 | 5.8* | 3
CN(C)CCCNC(=O)c1ccccn1 | 10 | -8 | -4 | 2 | 1 | x
Cc1ccc(-c2nnc(Nc3ccc(C(=O)N(C)C)cc3)c3ccccc23)cc1S(=O)(=O)NCC1CCCO1 (stereo not given) | -1 | -3 | -3 | 5 | 4.7* | 3
Cc1cc(N2CCc3ccccc32)n2ncnc2n1 | 7 | -2 | -4 | 6 | 5.3* | 4
COc1ccc(NC(=O)/C=C2\SC(=O)NC2=O)cc1 | -5 | -5 | 2 | -3 | 4.8* | 3
COc1ccc(C(=O)c2sc(Nc3ccc(NC(C)=O)cc3)nc2C)cc1 | -1 | 2 | 0 | -3 | 2 | x
O=C(Nc1nc2ccccc2[nH]1)c1ccc(Br)o1 | 1 | -5 | 0 | -4 | 4.8* | 3
COc1cc(C(C#N)N2N=C(c3ccccc3)CC2c2ccccc2)ccc1O (stereo not given) | -6 | -4 | 0 | -2 | 4.7* | 1
Cc1cccc(NC(=O)C2=C(O)c3ccccc3N(C)S2(=O)=O)c1 | 6 | -8 | 5 | -1 | 2 | x
COc1ccc(-c2c(Cc3ccccc3)nc(NC(=O)c3ccccc3)n2Cc2ccc(OC)cc2OC)cc1 | -3 | x | x | 6 | x | x
O=C1CC2c3cc(-c4cc5ccccc5o4)ccc3CCN2C(=O)CN1Cc1ccccc1 (stereo not given) | 0 | x | x | 15 | 2 | x
COc1ccc(/C=N/NC(=O)c2cc(-c3ccccc3)nc3ccccc23)c(C(=O)O)c1OC | 1 | -4 | -8 | 3 | 4.7* | 2
COc1ccc(CNC[C@H]2O[C@@H](n3ccc(=O)[nH]c3=O)[C@H](O)[C@@H]2O)cc1OC | 2 | -2 | -2 | 5 | 0 | x
COc1ccc(C(=O)/C=C/Nc2cc(C)on2)cc1 | -2 | -5 | 0 | 0 | 6.6* | 6.2*
Oc1ccc(/C=N/N=C/c2ccc(O)c(O)c2)cc1O | -8 | -6 | -6 | 0 | 4.7* | 6.4*
COc1ccccc1-n1c(SCC(=O)Nc2cccc(S(N)(=O)=O)c2)nc2ccccc2c1=O | 6 | -3 | 4 | 5 | -1 | x
COc1ccc(/C=N/NC(=O)c2ccc(CSc3nncn3C)cc2)cc1OC | -1 | -6 | 2 | -4 | 4.8* | 4
COc1ccc(N(CC(=O)N/N=C/c2ccccc2F)S(=O)(=O)c2ccccc2)cc1 | -3 | 4 | -3 | 8 | 1 | x
SMILES | NPR2 activator | MsrA act | m5-HT2A agonist | NPR1 activator | MsrA inhibitor | MsrA inh confirm
COC(=O)[C@H](C(C)C)N1Cc2nnn(CC3CCCCC3)c2-c2ccccc2S1(=O)=O | 4 | x | x | 0 | x | x
O=C(O)c1cccc(Cn2c(Cl)c(/C=N/NC(=O)c3ccc(O)cc3)sc2=O)c1 | 2 | -7 | 1 | -6 | 8.5* | 5.5*
Cc1nc(NC(=O)c2ccc(Br)s2)sc1C(=O)N(C)C | 3 | -13 | 0 | -1 | 5.0* | 2
CCC(=O)NCCc1cc2ccc(C)c(C)c2[nH]c1=O | 2 | -2 | 5 | -2 | 2 | x
CCc1cc2c(=O)c(-c3nc4ccccc4n3C)c(C)oc2c(CN(CC)CC)c1O | 8 | -2 | -2 | -1 | 5.3* | 4
COc1ccc(-c2cc(C(=O)Nc3cc(OC)c(OC)c(OC)c3)[nH]n2)c(C)c1 | -1 | -9 | 0 | -6 | -1 | x
COc1ccc(S(=O)(=O)CCC(=O)N2CCN(c3ccc(C(C)=O)cc3)CC2)cc1 | -3 | -4 | 11 | -4 | 4.7* | 3
Cc1cccc(NC(=O)Cn2c(=O)oc3cc(S(=O)(=O)N4CCCC4)ccc32)n1 | -4 | 0 | 2 | -11 | 0 | x
O=C(Nc1sc2c(c1C(=O)O)CCCCC2)c1ccco1 | -5 | -1 | 0 | -2 | 6.0* | 4
CCS(=O)(=O)c1nc(S(=O)(=O)c2ccc(C)cc2)c(NCCCN2CCCC2=O)s1 | 0 | -8 | -1 | -2 | 1 | x
CCN(CC)CCCN1C(=O)C(=O)/C(=C(/O)c2ccccc2)C1c1cc(OC)ccc1OC (stereo not given) | 0 | -1 | 5 | -3 | 19* | 6.4*
FC(F)(F)c1ccc(N=Cc2sc(N3CCOCC3)nc2-c2ccccc2)cc1 | -5 | -2 | 2 | -1 | 18* | 17*
CCOC(=O)c1ccccc1NC(=O)CN(c1ccccc1)S(=O)(=O)N(C)C | -16 | -2 | 1 | -35 | 5.6* | 4
Cc1ccc(-c2c(C)cc3oc(=O)cc(-c4ccccc4)c3c2C)cc1 | -6 | -2 | 3 | -5 | 0 | x
COc1cc(-c2[nH]ncc2CN2CCCC2c2nonc2C)cc(OC)c1OC (stereo not given) | -1 | -4 | 1 | 4 | -1 | x
COc1ccc(/C=C/C(=O)NCCCNC(=O)/C=C/c2ccc(OC)c(OC)c2)cc1OC | 4 | -2 | -8 | 0 | 2 | x
COc1cc(/C=N/Nc2ccc(S(N)(=O)=O)cc2)cc(OC)c1OC | 0 | -2 | -1 | 2 | 5.6* | 6.3*
S=c1[nH]nc(-c2n[nH]c3c2CCC3)n1N=Cc1ccc(OCc2ccccc2)cc1 | -3 | x | x | 0 | x | x
Cc1ccc(-c2ccc(/C=N/N=C3/NC(=O)C(CC(=O)O)S3)o2)c([N+](=O)[O-])c1 (stereo not given) | -2 | -6 | 0 | -4 | 5.9* | 6.8*
CCOc1cc(C(=O)OCC(=O)Nc2c(C)cccc2C)ccc1OCC(=O)N1CCOCC1 | -6 | -1 | 5 | -2 | -1 | x
COCCCNC(=O)C[C@H]1C[C@@]2(C(=O)OC)C(=C[C@H](COCc3ccccc3)O[C@@H]2C)N(Cc2cccc3ccccc23)C1=O | 4 | x | x | 1 | x | x
COc1ccc(NS(=O)(=O)c2cc(-c3cnc(C4CC4)o3)ccc2C)cc1 | -6 | -3 | -1 | -16 | 11* | 7.2*
Cc1ccc(/C=C(\C#N)C(=O)NCC2CCCO2)o1 (stereo not given) | -1 | -10 | -2 | 3 | 5.2* | 4.6*
